Consider 34 compounds from PubChem BioAssay AID588391 (Broad Institute, 2011).

The structures appear in SMILES notation. Hit rate of the full screen: of about 350,000 compounds, about 180 (0.051%) were called active. The sample holds actives, similar compounds and a random draw of the others, so the mix is not that of the screen. Values without a mark were called inactive.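 The calls were made as follows: active = mean inhibition across replicates of 30% or more, whatever share of single replicates reach that level; inconclusive = mean inhibition below 30% while every single replicate reaches 30%; inactive = the rest.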

In the experiment the target is Protein disulfide-isomerase (Homo sapiens) (UniProt P07237). The experiment is described as follows: inhibitors of human PDI, primary screen, biochemical, turbidity, single point, plate reader (AID 588391).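 Also: absorbance from insulin aggregation driven by PDI reduction with DTT.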 The settings on record: PDI insulin aggregation turbidity, A650, 90 min; at 10 µM; active compounds read high.
Sequence of Protein disulfide-isomerase (Homo sapiens) (P07237 whole entry, looked up): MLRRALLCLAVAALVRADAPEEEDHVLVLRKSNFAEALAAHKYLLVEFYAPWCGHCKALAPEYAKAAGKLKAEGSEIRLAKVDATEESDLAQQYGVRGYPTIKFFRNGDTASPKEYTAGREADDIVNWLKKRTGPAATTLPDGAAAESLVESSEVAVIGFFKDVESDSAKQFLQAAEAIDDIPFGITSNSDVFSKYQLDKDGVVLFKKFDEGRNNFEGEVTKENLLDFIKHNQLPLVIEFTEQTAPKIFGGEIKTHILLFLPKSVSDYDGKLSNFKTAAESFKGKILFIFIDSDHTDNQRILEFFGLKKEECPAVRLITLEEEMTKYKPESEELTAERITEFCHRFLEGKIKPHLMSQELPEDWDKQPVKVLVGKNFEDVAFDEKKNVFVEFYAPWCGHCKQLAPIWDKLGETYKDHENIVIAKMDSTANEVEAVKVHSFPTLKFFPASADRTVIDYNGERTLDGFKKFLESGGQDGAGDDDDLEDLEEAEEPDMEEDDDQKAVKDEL
Consider `O=C(NCCO)c1cccc(-c2cccc3nccn23)c1`, for which the inhibition was -96.6%.
The value for `CCCNC(=O)c1cc(C2CCCCN2C(=O)OC)on1` (centres undefined) was 5.56%; that for `Cc1ccccc1-c1csc(C(O)c2cccc(Cl)c2)n1` (centres undefined) was 4.37%.
For `CCc1nc2ccc(C(=O)Nc3ccc(OC)c(OC)c3)cn2c1N(C)C(=O)c1cccc(OC)c1` the value was 10.6%.
For `CC1(Oc2ccc(Cl)cc2)CCN(Cc2csc3ccccc23)C1` (centres undefined) the value was -0.538%; for `Cc1cc(C)n2nc(CNS(=O)(=O)c3c(F)c(F)c(F)c(F)c3F)nc2n1`, 127% (active); for `O=C(Nc1nnc([C@H]2C[C@H](O)[C@@H](CO)O2)s1)c1cccc(Cl)c1`, 12.3%.
In the case of `NC(Cc1ccccc1)c1csc(Nc2cc(Oc3ccccc3)ncn2)n1` (centres undefined), the inhibition was 0.811%.
For `COc1ccc(NC(=O)C2(C)Cc3c(-c4cccc(NC(C)=O)c4)ccnc3O2)cc1` (centres undefined) the value was -2.98%; for `Oc1cccc2cc(-c3ccncc3)cnc12`, -15.1%; for `COc1cccc(CNc2nc(NCc3ccccc3OC)nc3ccsc23)c1`, -20.9%.
For the compound `CCOC(=O)C1CCCN(C(=O)c2ccc(N(C)C)cc2)CC1` (centres undefined), the inhibition was -4.95%.
With `O=C(Nc1ccc(N2CCOCC2)cc1)c1cccc2c(-c3ccc(F)c(F)c3)coc12`, the inhibition is 6.12%.
`COc1ccc(NC(=O)C2(C)Cc3c(-c4cccc(NC(C)=O)c4)ccnc3O2)cc1OC` (centres undefined): the inhibition is -9.6%.
With `Cn1c(Nc2ccc(F)cc2)nc2cc(-c3ccsc3)sc2c1=O`, the inhibition was -4.93%.
With `Cc1ccc(CC2(C)C(=O)Nc3ccc(OC(F)(F)F)cc32)cc1` (centres undefined), the inhibition is 5.49%.
The value for `CC1(C(=O)Nc2cccc3c2CCCC3)CCN1C(=O)C1(c2ccccc2)CC1` (centres undefined) was -0.663%; that for `CCOC(=O)c1c(CN(C)C)n(-c2ccccc2)c2cc(Br)c(O)cc12` was 39.9% (active); that for `CC(=O)c1ccc(-c2cnc3c(NC=O)cc(-c4cccc(NS(C)(=O)=O)c4)cn23)cc1` was 16.7%.
`CCN(CCN(C)C)C(=O)c1ccc2nc(C)c(N(C)C(=O)CCc3ccccc3)n2c1`: the inhibition is 5.52%.
For `COc1ccc2[nH]c3c(C)c4cc[n+](C)cc4c(C)c3c2c1`, the inhibition was 46.3% (active).
`Cc1nc(C(F)(F)F)ccc1C(=O)N1CCC1(C)C(=O)NS(=O)(=O)c1ccccc1` (centres undefined): the inhibition was -40%.
For `CCNC(=O)C1(C)CCN(C(=O)c2ccccc2)C1` (centres undefined) the value was -56.1%.
The value for `OC(c1ccccc1)c1nc(-c2cnc3ccccc3c2)cs1` (centres undefined) was 4.04%; that for `CNc1cncc(-c2ccc(NS(C)(=O)=O)cc2)n1` was -0.527%; that for `Cc1cccnc1C(NC(=O)C1CCN(Cc2ccc(Cl)c(Cl)c2)CC1)c1ccc(Cl)cc1` (centres undefined) was -20.8%.
The value for `NC1=NC(=O)S/C1=C\c1ccc(O)cc1` was 43.5% (active).
Take `CC1(C(=O)NCc2ccc(F)c(F)c2)Cc2c(-c3ccc4c(c3)OCO4)ccnc2O1` (centres undefined): the inhibition was 5.69%.
On to `Cc1ccc(Cn2c(C)c(C(=O)NCc3ccccc3C(F)(F)F)sc2=O)cc1`, for which the inhibition is -2.82%.
The value for `CN(C)C(=O)c1cccc(-c2cnc3sc(NCc4ccc5c(c4)OCO5)nn23)c1` was 9.47%; that for `CC(=O)Nc1cccc(-c2ccnc3c2CC(C)(C(=O)NCc2ccco2)O3)c1` (centres undefined) was 2.4%; that for `COc1ccc(Cl)cc1-c1cc(C(=O)Nc2cc(OC)c(OC)c(OC)c2)[nH]n1` was -0.731%.
For `Cc1ccccc1Cn1c(C)c(C(=O)NCc2cccc(C(F)(F)F)c2)sc1=O` the value was -0.337%; for `CCCC/C=C/c1cccc2nncn12`, 15.4%.

By inhibition is commonly meant the relative decrease from the control value, in per cent.
